Test results from PubChem BioAssay (NCATS).
Results filed as inconclusive are left out. Calls of active or inactive are those of the source. Unless noted, calls come from the whole dose curve; as a rule, active = well fitted curve in the direction sought with a large enough effect; inconclusive = small, poorly fitted or top-dose-only effect, or another doubt; inactive = no such curve, though single readings can be large; an effect the other way counts as inactive or inconclusive.

Assays:
[1] = qHTS assay for measurement of the activity of small molecule inhibitors on Zika virus induced Caspase-3 activity in human iPSC derived neural progenitor cells (hNPCs) (AID 1224857); note: nearly all actives have a fitted effect of over 65% in size
Outline: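 Pretreat hNPCs with compound 1 h; infect ZIKV 2 FFU/cell; 6 h 37 C, 5% CO2; Caspase-Glo 3/7, 30 min RT; luminescence; normalize to no-virus and virus-only wells.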

[2] = qHTS assay for measurement of the activity of small molecule inhibitors on Zika virus induced Caspase-3 activity in human astrocytoma cells (AID 1224859)
Outline: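 Human SNB-19 astrocytoma cells in RPMI 1640 with 10% FBS receive compound one hour ahead of Zika virus at 2 FFU/cell. After 6 h infection, caspase-3/7 activity is detected by Caspase-Glo luminescence.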

[3] = qHTS assay to identify small molecule inhibitors of chordoma cells - UCH-1 (AID 1259355); note: nearly all actives have a fitted effect of over 55% in size; note: potency is the fitted concentration of half-maximal effect
Outline: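 A 48hr growth-inhibition format: each drug tested at 15 concentrations together with added auranofin, camptothecin, doxorubicin, rubitecan and topotecan, with cell viability quantified as CellTiter-Glo luminescence.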

[4] = qHTS assay to identify small molecule inhibitors of chordoma cells - UCH-2 (AID 1259356); note: potency is the fitted concentration of half-maximal effect
[5] = P-glycoprotein substrates identified in KB-8-5-11 adenocarcinoma cell line, qHTS therapeutic library screen (AID 1346987); note: nearly all actives have a fitted effect of over 65% in size; note: potency is the fitted concentration of half-maximal effect
Outline: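 Human cervical adenocarcinoma KB-8-5-11 cells, selected in colchicine to over-express P-gp and assayed without it, were exposed for 72 h to titrated compounds. An ATP-based luminescent viability signal gave AC50.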

[6] = P-glycoprotein substrates identified in KB-3-1 adenocarcinoma cell line, qHTS therapeutic library screen (AID 1346986); conditions: outcome: dose series up to 44.5 µM; note: nearly all actives have a fitted effect of over 60% in size
Outline: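 Using luminescence to quantify ATP, parental and P-gp-overexpressing KB cells were compared after 72 h compound titration. KB-8-5-11 was also run with the P-gp inhibitor tariquidar.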

[7] = qHTS profiling of the MIPE4 collection as inhibitors of Plasmodium falciparum (HB3) proliferation (AID 743347; call rule not given here); conditions: P. falciparum HB3 in erythrocytes, SYBR Green DNA, 72 h; at 28.5 µM (top of the series)
Outline: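 Parasite DNA was quantified by SYBR Green I fluorescence (ex 485, em 535 nm) after overnight lysis in saponin/Triton buffer at room temperature. Cultures at 0.3% parasitemia and 2.5% hematocrit were first exposed to compound for 72 h at 37 C; signals were normalised to artemisinin (0.29 uM) and vehicle wells.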

CN(C)[C@@H]1C(=O)C(C(N)=O)=C(O)[C@@]2(O)C(=O)C3=C(O)c4c(O)ccc(Cl)c4[C@@H](O)[C@H]3C[C@@H]12
inactive: outcome [1] | outcome [2] | Potency [3] | Potency [4] | Potency [5]

CNCCCN1c2ccccc2CCc2ccccc21
inactive: outcome [1] | outcome [2] | Potency [3] | Potency [4] | Potency [5]

CNCCC(Oc1ccccc1OC)c1ccccc1 (stereo not given)
inactive: outcome [1] | outcome [2] | Potency [3] | Potency [4] | Potency [5]

O=C(O)CP(=O)(O)O
inactive: outcome [1] | outcome [2] | Potency [3] | Potency [4] | Potency [5]

COCC(=O)O[C@]1(CCN(C)CCCc2nc3ccccc3[nH]2)CCc2cc(F)ccc2[C@@H]1C(C)C
inactive: outcome [1] | outcome [2]
active: Potency [3] 31.6 µM | Potency [4] 14.6 µM | Potency [5] 2.31 µM

CCCCCN(CCCCC)C(=O)C(CCC(=O)O)NC(=O)c1ccc(Cl)c(Cl)c1 (stereo not given)
inactive: outcome [1] | outcome [2] | Potency [3] | Potency [4] | Potency [5]

CCCNC(C)C(=O)Nc1ccccc1C (stereo not given)
inactive: outcome [1] | outcome [2] | Potency [3] | Potency [4] | Potency [5]

CCCN1C[C@H](CSC)C[C@@H]2c3cccc4[nH]cc(c34)C[C@H]21
inactive: outcome [1] | outcome [2] | Potency [3] | Potency [4] | outcome [6] | Potency [5]

CC(C(=O)O)c1ccc(CC2CCCC2=O)cc1 (stereo not given)
inactive: outcome [1] | outcome [2] | Potency [3] | Potency [4] | Potency [5]

O=c1[nH]c(=O)n([C@H]2C[C@H](O)[C@@H](CO)O2)cc1Br
inactive: outcome [1] | outcome [2] | Potency [3] | Potency [4] | Potency [5]

CN/C(=C\[N+](=O)[O-])NCCSCc1ccc(CN(C)C)o1
inactive: outcome [1] | outcome [2] | Potency [3] | Potency [4] | Potency [5]

OC(CCN1CCCCC1)(c1ccccc1)C1CCCCC1 (stereo not given)
inactive: outcome [1] | outcome [2] | Potency [3] | Potency [4] | Potency [5]

CO[C@@]1(NC(=O)CSCC#N)C(=O)N2C(C(=O)O)=C(CSc3nnnn3C)CS[C@@H]21
inactive: outcome [1] | outcome [2] | Potency [3] | Potency [4] | Potency [5]

CC(=O)OC(C)C[N+](C)(C)C (stereo not given)
inactive: outcome [1] | outcome [2] | Potency [3] | Potency [4] | Potency [5]

NC/C=C/C(=O)O
inactive: outcome [1] | outcome [2] | Potency [3] | Potency [4] | Potency [5]

CC(C)(C)c1ccc(C(=O)CCCN2CCC(OC(c3ccccc3)c3ccccc3)CC2)cc1
active: Potency [3] 15.8 µM | Potency [5] 20.6 µM
inactive: outcome [1] | outcome [2] | Potency [4]

NS(=O)(=O)c1cc2c(cc1Cl)NC(C1CC3C=CC1C3)NS2(=O)=O (stereo not given)
inactive: outcome [1] | outcome [2] | Potency [3] | Potency [4] | Potency [5]

C[N+](C)(C)CCOC(N)=O
inactive: outcome [1] | outcome [2] | Potency [3] | Potency [4] | Potency [5]

C[C@H](CS)C(=O)N1CCC[C@H]1C(=O)O
inactive: outcome [1] | outcome [2] | Potency [3] | Potency [4] | Potency [5]

C[C@@H](O)[C@H]1C(=O)N2C(C(=O)O)=C(SCCN=CN)C[C@H]12
inactive: outcome [1] | outcome [2] | Potency [3] | Potency [4] | Potency [5]

CCN(CC)CCNC(=O)c1ccc(NC(C)=O)cc1
inactive: outcome [1] | outcome [2] | Potency [3] | Potency [4] | Potency [5]

N[C@@H](COP(=O)(O)O)C(=O)O
inactive: outcome [1] | outcome [2] | Potency [3] | Potency [4] | Potency [5]

CCN(CC)CCNC(=O)c1cc(S(C)(=O)=O)ccc1OC
inactive: outcome [1] | outcome [2] | Potency [3] | Potency [4] | Potency [5]

CN=C(NC#N)NCCSCc1nc[nH]c1C
inactive: outcome [1] | outcome [2] | Potency [3] | Potency [4] | Potency [5]

FC(F)(F)c1ccccc1-n1ccnc1
inactive: outcome [1] | outcome [2] | Potency [3] | Potency [4] | Potency [5]

CC(=O)[C@@]1(O)CC[C@H]2[C@@H]3CCC4=CC(=O)CC[C@]4(C)[C@H]3CC[C@@]21C
inactive: outcome [1] | outcome [2] | Potency [3] | Potency [4] | Potency [5]

CCN1CCC[C@H]1CNC(=O)c1c(O)c(Cl)cc(Cl)c1OC
inactive: outcome [1] | outcome [2] | Potency [3] | Potency [4] | Potency [5]

O=C(O)CN(CCOCCOCCN(CC(=O)O)CC(=O)O)CC(=O)O
inactive: outcome [1] | outcome [2] | Potency [3] | Potency [4] | Potency [5]

O=C(CCNNC(=O)c1ccncc1)NCc1ccccc1
inactive: outcome [1] | outcome [2] | Potency [3] | Potency [4] | Potency [5]

CC(=O)Nc1nnc(S(N)(=O)=O)s1
inactive: outcome [1] | outcome [2] | Potency [3] | Potency [4] | Potency [5]

CC(C)COCC(CN(Cc1ccccc1)c1ccccc1)N1CCCC1 (stereo not given)
2.98%: growth, % of control [7]
inactive: outcome [1] | outcome [2] | Potency [3] | Potency [4]

NC(=O)N1c2ccccc2C=Cc2ccccc21
inactive: outcome [1] | outcome [2] | Potency [4] | Potency [5]

CCNC(=O)N1CCN(CCCC(c2ccc(F)cc2)c2ccc(F)cc2)CC1
inactive: outcome [1] | outcome [2] | Potency [3] | Potency [4]
active: Potency [5] 16.4 µM
